Assay results reported in PubChem BioAssay AID1852 (Sanford-Burnham Center for Chemical Genomics, 2009).
Out of some 2,500 compounds screened, about 1,100 (44%) were called active. So high a share suggests a set chosen from earlier hits. The list shows a part of the results. Unmarked numbers belong to inactive results.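 The calls were made as follows: active = inhibition above 50% at 4 µM in the single-point screen; inactive = inhibition of 50% or less.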

Assay: TNF-a-driven NF-kB reporter inhibitors, primary screen, selectivity assay for NOD1/NOD2 signaling inhibitor project, cell-based, HEK293T NF-kB-Luc, luminescence (AID 1852)
Settings: TNF-a induced, 14 h, at 4 µM, active compounds read high

Row | SMILES | inhibition
1 | COc1ccc(C2=Nn3c(nnc3-c3ccncc3)SC2)cc1 | 70.4% (active)
2 | CCOC(=O)C(=CNc1ccc2c(c1)c1ccccc1n2CC)C(=O)OCC | 17.5%
3 | CCOc1cc(/C=C2\CN(CC)C/C(=C\c3ccc(O)c(OCC)c3)C2=O)ccc1O | 96.7% (active)
4 | COc1cc(/C=C2\SC(N3CCC(C)CC3)=NC2=O)ccc1O | 1.4%
5 | COc1cc(/C=C/c2ccc3cccc(O)c3n2)ccc1O | 105% (active)
6 | Cc1nc(N2CCN(c3ccccc3O)CC2)c2c(-c3ccccc3)csc2n1 | -13.5%
7 | CCOC(=O)COc1ccc2ccccc2c1/C=C/[N+](=O)[O-] | 27.3%
8 | COc1cccc(OCCOc2ccc(/C=C3/SC(=S)NC3=O)cc2)c1 | -114%
9 | CN(c1ccc(C(=O)Nc2ccccc2C(=O)N2CCOCC2)cc1)S(C)(=O)=O | 16.2%
10 | Cc1c(C)c2ccc(OCC(=O)Nc3ccccn3)c(C)c2oc1=O | 76.2% (active)
11 | CC(Sc1nnc2c(n1)[nH]c1ccccc12)C(=O)NC1CCCCC1 (stereo unspecified) | 30%
12 | COc1ccc(NC(=O)CN(C)C(=O)c2ccccc2OC)cc1 | -11.8%
13 | CCCC(=O)NC(c1cccs1)c1cc([N+](=O)[O-])c2cccnc2c1O (stereo unspecified) | 71.3% (active)
14 | COCCN(C(=O)CCl)C(C(=O)NC1CCCCC1)c1ccccc1C (stereo unspecified) | 56.7% (active)
15 | O=C(NCc1ccccc1)c1ccc(C2SCC(=O)N2Cc2ccccc2)cc1 (stereo unspecified) | 33.1%
16 | O=[N+]([O-])c1ccc(O)c(/C=N/Nc2ncnc3c2cnn3-c2ccccc2)c1 | 46.3%
17 | COc1ccc(NS(=O)(=O)c2ccc3c(c2)NC(=O)C(C)S3)cc1 (stereo unspecified) | 9.8%
18 | COc1ccc(O)c(-c2[nH]ncc2C(=O)c2ccccc2)c1 | 9.4%
19 | CC(=O)/C=C/n1c(=S)oc2ccccc21 | 94.2% (active)
20 | Cc1ccc(C(=O)N2CCN(c3ccc(F)cc3)CC2)cc1S(=O)(=O)N1CCCCC1 | 43.8%
21 | CC1CC(=O)N(c2ccc(NCCc3ccccc3)c([N+](=O)[O-])c2)C1=O (stereo unspecified) | -4.9%
22 | Cn1nccc1C(=O)N1CCN(c2ccccc2F)CC1 | -23.6%
23 | O=C(N/N=C/c1ccc(O)cc1O)c1ccncc1 | 28.2%

Row | SMILES | inhibition
24 | COc1ccc(CCN2CC(C(=O)N(C)CC(=O)Nc3cccc(F)c3)CC2=O)cc1OC (stereo unspecified) | 21.5%
25 | COc1ccc(NS(=O)(=O)c2ccc3ccccc3c2)c2ncccc12 | 27.9%
26 | CCN1C/C(=C/c2cccc([N+](=O)[O-])c2)C(=O)/C(=C/c2cccc([N+](=O)[O-])c2)C1 | 106% (active)
27 | C/C=C/Cn1c(SCc2ccc(C)cc2)nc2c1c(=O)[nH]c(=O)n2C | 18.9%
28 | Cc1cc(-c2n[nH]c(=S)n2/N=C/C(Cl)=C/c2ccccc2)n[nH]1 | -31.5%
29 | CC(C)(C)c1ccc(C(=O)Nc2sc3c(c2C(=O)O)CCC3)cc1 | -51.1%
30 | CCN1C(=O)/C(=C/c2nc3ccccc3c(=O)n2-c2ccccc2)c2ccccc21 | 40.6%
31 | COc1cccc(OCc2cc(C(=O)NCc3cnc4ccccn34)no2)c1 | 4.4%
32 | N#CCc1ccc(NC(=O)c2ccc(CN3CCc4ccccc4C3)cc2)cc1 | 58.1% (active)
33 | Cc1ccc(CC(=O)Nc2ccncc2)cc1 | 38.6%
34 | COC(=O)/C(=C\c1cc(OC)c(OC)c(OC)c1)c1nc2ccccc2[nH]1 | -13.3%
35 | Cc1nonc1C(=O)N/N=C/c1ccc([N+](=O)[O-])o1 | 46%
36 | Cc1ccc(-n2c(-c3ccc(Br)cc3)c[n+]3c2CCc2ccc4cccnc4c2-3)cc1 | 85% (active)
37 | CCN(CC)c1ccc(C(=O)N2CCN(Cc3ccccc3)CC2)cc1 | 46.5%
38 | O=C1C=C(c2ccccc2)C[C@H](c2cccs2)[C@H]1n1nnc([N+](=O)[O-])n1 | 35.8%
39 | N#CC1=C(N)N2C(=C(C#N)C1c1cccc(Br)c1)Nc1ccccc12 (stereo unspecified) | 89.3% (active)
40 | Cc1cc(OCc2ccc(C(=O)Nc3ccc(C(=O)O)cc3)o2)ccc1Cl | -32.8%
41 | O=S1(=O)C=C(Sc2nc3ccccc3s2)c2ccccc21 | 82.7% (active)
42 | CCN(CC)S(=O)(=O)c1ccc(N2CCOCC2)c(NC(=O)c2cc([N+](=O)[O-])ccc2Cl)c1 | -28.1%
43 | O=C(Nc1nnc(-c2ccc3c(c2)OCCO3)o1)c1ccc(Cc2ccccc2)cc1 | 105% (active)
44 | COc1cccc2sc(Nc3nc(-c4ccccn4)cs3)nc12 | 102% (active)
45 | C=CC[n+]1ccc(/C=C2\C=Cc3cc(C)ccc3N2CC)c2ccccc21 | 84.9% (active)
46 | CCN(CC)CCNC(=O)c1ccc(NC(=O)C2CCN(c3ncnc4sc(C)c(C)c34)CC2)cc1 | 43.8%

Row | SMILES | inhibition
47 | COc1cccc(C(=O)Nc2sc3c(c2C(=O)O)CCCC3)c1 | 30.7%
48 | COc1cccc(/C=N/NC(=O)c2c(C)nc3ccc(Cl)cn23)c1O | 46.8%
49 | COc1ccc(CN(CCC(c2ccccc2)c2ccc(OC(C)C)cc2)C(=O)CCl)cc1OC (stereo unspecified) | -5.8%
50 | Cc1ccc(C)c(S(=O)(=O)Nc2cc(SCC(=O)O)c(O)c3ccccc23)c1 | 105% (active)
51 | Cc1nc([N+](=O)[O-])c(Br)n1Cc1ccccc1 | 22.9%
52 | COc1cc(/C=C2/SC(=Nc3ccc(O)cc3)NC2=O)ccc1O | 89.8% (active)
53 | CCOc1ccc(NS(=O)(=O)c2cc(Cl)ccc2OC)cc1 | 10.6%
54 | COc1ccc(S(=O)(=O)c2c(O)cc(C)c(NS(=O)(=O)c3ccccc3)c2C)cc1 | 46.9%
55 | Cc1cc(C)c(C(=O)/C=C/c2ccc(C(C)C)cc2)c(=O)[nH]1 | 72.7% (active)
56 | Cn1cc(S(=O)(=O)N2CCc3ccccc32)cc1C(=O)Nc1ccc(Cl)cc1 | 24.7%
57 | CCC(=O)Nc1nc2ccccc2n1Cc1ccccc1Cl | 75.1% (active)
58 | CCOc1ccc(Nc2ncnc3ccc([N+](=O)[O-])cc23)cc1 | 63.8% (active)
59 | COc1cc(NS(=O)(=O)c2ccc3ccccc3c2)c2ncccc2c1 | 55.6% (active)
60 | CSc1nnc(NC(=O)c2nc(S(=O)(=O)Cc3ccc(C)cc3)ncc2Cl)s1 | 98.9% (active)
61 | CC(=O)Nc1ccc(C(=O)Nc2nc(-c3cc(C)n(Cc4ccccc4)c3C)cs2)cc1 | 20.1%
62 | Cc1ccc2cccc(N=Cc3c(C)[nH]n(-c4ccccc4)c3=O)c2n1 | 38.3%
63 | Cn1c2ccccc2c(=O)c2c(=O)n(C3CCCCC3)c(-c3ccco3)nc21 | 78.9% (active)
64 | O=C(NC(c1ccc(Cl)cc1)c1c(O)ccc2ccccc12)c1ccccc1 (stereo unspecified) | 78.3% (active)
65 | CN(c1ccccc1)S(=O)(=O)c1cc(C(=O)Nc2nc3ccccc3[nH]2)ccc1Cl | 31.3%
66 | Cc1ccc(-c2csc3ncnc(Sc4nnc(CN5CCCCCC5=O)o4)c23)cc1 | 93.2% (active)
67 | O=C(CNC(=O)OCc1ccccc1)Oc1cc2oc(=O)cc(-c3ccccc3)c2cc1Cl | 83.1% (active)
68 | CCS(=O)(=O)c1ncc(Cl)c(C(=O)Nc2ccc(S(=O)(=O)N(C)c3ccccc3)cc2)n1 | 88.3% (active)
69 | Cc1cc(C)nc(N/N=C/c2c[nH]c3ccccc23)n1 | 29%

Row | SMILES | inhibition
70 | CN(CC1CCCO1)S(=O)(=O)c1ccc(C(=O)Nc2nc3cc4c(cc3s2)OCO4)cc1 (stereo unspecified) | 69.7% (active)
71 | Cc1ccc2nc(-c3ccc4c(c3)OCCO4)cn2c1 | 51.3% (active)
72 | Cc1ccc2c(c1)-c1ncc(C(=O)c3cc(Br)ccc3O)cc1CO2 | 36.7%
73 | O=C(Nc1nnc(-c2ccc(Cl)s2)o1)C1CC1 | -5.5%
74 | COc1ccc(NC(=O)c2ccc(-c3ccccc3)cc2)cc1NS(=O)(=O)c1ccc(F)cc1 | 59.9% (active)
75 | O=C(N/N=C/c1ccccn1)c1cc(-c2ccc(Br)cc2)nc2ccccc12 | 105% (active)
76 | Cc1ccc(OCC(=O)c2cc(C)n(-c3ccccc3)c2C)c([N+](=O)[O-])n1 | 72.3% (active)
77 | Cc1cc(NC(c2cccnc2)c2ccc3cccnc3c2O)no1 (stereo unspecified) | 99.8% (active)
78 | O=C(Nc1ccccc1)C1=C(c2ccccc2)S(=O)(=O)CCS1(=O)=O | 60.9% (active)
79 | Cc1cc(C(=O)Nc2ccc(Cl)cc2)c(C)n1-c1ccccc1 | 56.3% (active)
80 | COc1cc(/C=C2\SC(=S)N(CCC(=O)Nc3ccccc3)C2=O)cc(OC)c1OC | 6.8%
81 | CCOC(=O)C1CCCN(C(=O)c2ccc3c(=O)n(CCOC)c(=S)[nH]c3c2)C1 (stereo unspecified) | 21.6%
82 | COc1cccc(Cn2c(NCc3cccnc3)nc3c2c(=O)n(C)c(=O)n3C)c1 | 37.8%
83 | COc1ccc(S(=O)(=O)Nc2ccc(OCC(=O)O)cc2)c2ccccc12 | -2.2%
84 | COc1cc(F)ccc1CN1CCC(C(=O)Nc2ccc(Oc3ccccc3)nc2)CC1 | 57% (active)
85 | O=C(NCCc1ccccc1)c1ccc2c(c1)OCCCO2 | 100% (active)
86 | C/C(=N/NC(=S)Nc1cccc(C)c1)c1cccc([N+](=O)[O-])c1 | 6.4%
87 | Cc1ccccc1-c1cc(C(=O)Nc2sc(C(=O)OC(C)C)c(C)c2C#N)c2ccccc2n1 | 94.3% (active)
88 | OCCCNc1ncnc2scc(-c3ccc(Cl)cc3)c12 | 78.5% (active)
89 | CC1CCN(C(=O)c2ccc(S(=O)(=O)Cc3cc(F)ccc3F)c([N+](=O)[O-])c2)CC1 | 50.4% (active)
90 | COc1ccc(C(C(=O)NC2CCCCC2)N(C(=O)CCl)c2cccc(Cl)c2)cc1 (stereo unspecified) | 60.8% (active)
91 | COc1ccc(Nc2nc(NCC3CCCO3)c3ccccc3n2)c(OC)c1 (stereo unspecified) | 31.4%
